Source: the antibiotic and cytotoxicity screens of Wong et al. (2023)
About 3,300 (8.5%) of roughly 39,000 compounds were called active. This is one part of a sample in which actives are shown more often than they occur.

tested on: HepG2; assay: cytotoxicity call (relative viability < 0.9); settings: 10 µM

Q: `CC(C)NC(=O)NCC[C@@H]1CC[C@@H](NC(=O)CN(C)C)[C@@H](CO)O1` was tested. Which cytotoxicity call did it give?
A: inactive

Q: Which cytotoxicity call does the source give for `CC(O)C1C(=O)N2C(C(=O)O)=C(SC3CNC(C(=O)N(C)C)C3)C(C)C12` (stereo not drawn) here?
A: inactive

Q: For `C[C@@H]1CN([C@@H](C)CO)C(=O)c2cccc(NC(=O)c3nc4ccccc4s3)c2O[C@H]1CN(C)C(=O)Nc1cccc2ccccc12`, which cytotoxicity call is on record?
A: active

Q: How did the cytotoxicity call turn out when `C[C@H]1CN([C@@H](C)CO)C(=O)c2cccc(NC(=O)Nc3ccc(C(F)(F)F)cc3)c2O[C@@H]1CN(C)C(=O)Nc1cccc2ccccc12` was run?
A: active

Q: Which cytotoxicity call does the source give for `CC(C)NC(=O)NCC[C@H]1CC[C@H](NC(=O)CN(C)C)[C@H](CO)O1` here?
A: inactive

Q: With `C[C@H]1CN([C@@H](C)CO)C(=O)c2cc(NS(=O)(=O)c3cn(C)cn3)ccc2O[C@@H]1CN(C)Cc1ccccc1` as the compound, how does the cytotoxicity call read?
A: inactive

Q: `N=C(N)NCCCCNC(=N)N.O=S(=O)(O)O` was tested. Which cytotoxicity call did it give?
A: inactive

Q: With `CCCNC(=O)c1cc2c(c(-c3cccc(-c4cccc(F)c4)c3)n1)[C@@H](CCO)N([S@](=O)C(C)(C)C)C2` as the compound, how does the cytotoxicity call read?
A: inactive

Q: `Oc1ccc(C=Cc2cc(O)cc(O)c2)cc1` was tested. Which cytotoxicity call did it give?
A: inactive

Q: With `C[C@@H]1CN([C@@H](C)CO)C(=O)c2cc(NC(=O)NC3CCCCC3)ccc2O[C@@H](C)CCCCO[C@@H]1CN(C)C(=O)Nc1ccccc1` as the compound, how does the cytotoxicity call read?
A: inactive

Q: `Cc1ccc(S(=O)(=O)NCC[C@H]2CC[C@H](NS(=O)(=O)c3ccccc3Cl)[C@H](CO)O2)cc1` was tested. Which cytotoxicity call did it give?
A: inactive

Q: `CNC(=O)Cc1cnc(N)s1` was tested. Which cytotoxicity call did it give?
A: inactive

Q: With `N#CN=C1NC(=O)CC(=O)N1` as the compound, how does the cytotoxicity call read?
A: inactive

Q: With `COc1ccccc1C#Cc1cnc2c(c1)C(=O)N([C@@H](C)CO)C[C@@H](C)[C@H](CN(C)C(=O)CC1CC1)O2` as the compound, how does the cytotoxicity call read?
A: inactive

Q: With `C[C@@H]1CCCCO[C@@H](CN(C)Cc2ccccc2)[C@H](C)CN([C@@H](C)CO)C(=O)c2cc(NC(=O)Nc3ccc(F)cc3)ccc2O1` as the compound, how does the cytotoxicity call read?
A: inactive

Q: For `C[C@@H]1CN([C@@H](C)CO)C(=O)Cc2cc(NS(=O)(=O)c3ccccc3)ccc2O[C@@H]1CN(C)Cc1ccc(Oc2ccccc2)cc1`, which cytotoxicity call is on record?
A: active

Q: `C[C@@H]1CN([C@@H](C)CO)C(=O)c2cc(NC(=O)Nc3cccc4ccccc34)ccc2O[C@@H](C)CCCCO[C@@H]1CN(C)S(=O)(=O)c1ccc(F)cc1` was tested. Which cytotoxicity call did it give?
A: inactive

Q: With `O=C(O)CCCN1C(=O)CSC1=S` as the compound, how does the cytotoxicity call read?
A: inactive

Q: Which cytotoxicity call does the source give for `COc1ccc(NC(=O)Nc2ccc3c(c2)CC(=O)N([C@@H](C)CO)C[C@@H](C)[C@H](CN(C)Cc2ccc(C(F)(F)F)cc2)O3)cc1` here?
A: active

Q: How did the cytotoxicity call turn out when `C[C@@H]1CN([C@@H](C)CO)C(=O)Cc2cc(NC(=O)Nc3cccc4ccccc34)ccc2O[C@H]1CN(C)Cc1ccc(C(F)(F)F)cc1` was run?
A: inactive

Q: How did the cytotoxicity call turn out when `C=CCC[C@H](Cc1ccc(F)cc1)C(=O)O[C@H](CNC(=O)[C@@H](CC=C)CC(=O)N(CCO)Cc1ccccc1)c1ccccc1` was run?
A: inactive

Q: With `CCN(CC)CCCCNc1ncc2cc(-c3cc(OC)cc(OC)c3)c(NC(=O)NC(C)(C)C)nc2n1` as the compound, how does the cytotoxicity call read?
A: active

Q: For `Cc1ccc2nc(-c3ccc(/N=C\c4ccc[nH]4)cc3)sc2c1`, which cytotoxicity call is on record?
A: active

Q: With `CC1OC(n2cc(F)c(=O)[nH]c2=O)C(O)C1O` (stereo not drawn) as the compound, how does the cytotoxicity call read?
A: inactive

Q: With `C[C@@H]1CN([C@@H](C)CO)C(=O)c2cc(NC(=O)Nc3ccc(F)cc3)ccc2O[C@H]1CN(C)S(C)(=O)=O` as the compound, how does the cytotoxicity call read?
A: inactive

Q: With `C[C@@H]1CCCCO[C@@H](CN(C)Cc2ccc3c(c2)OCO3)[C@@H](C)CN([C@@H](C)CO)C(=O)c2cc(NC(=O)Nc3ccc(C(F)(F)F)cc3)ccc2O1` as the compound, how does the cytotoxicity call read?
A: active

Q: `C[C@@H]1CN([C@H](C)CO)C(=O)c2cc(NC(=O)NC3CCCCC3)ccc2O[C@@H](C)CCCCO[C@@H]1CN(C)S(=O)(=O)c1ccc(Cl)cc1` was tested. Which cytotoxicity call did it give?
A: inactive

Q: `C[C@H](CO)N1C[C@H](C)[C@@H](CN(C)Cc2ccc(C(F)(F)F)cc2)Oc2ccc(NC(=O)Nc3cccc4ccccc34)cc2C1=O` was tested. Which cytotoxicity call did it give?
A: inactive

Q: Which cytotoxicity call does the source give for `C[C@@H]1CCCCO[C@H](CN(C)C(=O)C2CCCCC2)[C@H](C)CN([C@@H](C)CO)C(=O)c2cc(NC(=O)Nc3ccc(C(F)(F)F)cc3)ccc2O1` here?
A: inactive

Q: Which cytotoxicity call does the source give for `C[C@@H]1CC[C@@]2(OC1)O[C@H]1C[C@H]3[C@H]4C[C@@H](O)[C@H]5C[C@@H](O[C@@H]6O[C@H](CO)[C@H](O[C@@H]7O[C@H](CO)[C@@H](O)[C@H](O[C@@H]8OC[C@@H](O)[C@H](O)[C@H]8O)[C@H]7O[C@@H]7O[C@H](CO)[C@@H](O[C@@H]8O[C@H](CO)[C@@H](O)[C@H](O)[C@H]8O)[C@H](O)[C@H]7O)[C@H](O)[C@H]6O)CC[C@]5(C)[C@@H]4CC[C@]3(C)[C@H]1[C@@H]2C` here?
A: active

Q: Which cytotoxicity call does the source give for `COC[C@H]1C[C@@H](c2nc(-c3ccc4c(c3)COc3cc5c(ccc6[nH]c([C@@H]7CC[C@H](C)N7C(=O)[C@@H](NC(=O)OC)C(C)C)nc65)cc3-4)c[nH]2)N(C(=O)[C@H](NC(=O)OC)c2ccccc2)C1` here?
A: inactive

Q: How did the cytotoxicity call turn out when `C[C@H](CO)N1C[C@H](C)[C@@H](CN(C)C(=O)Nc2ccccc2)Oc2cc(Br)ccc2S1(=O)=O` was run?
A: inactive

Q: For `Cc1ccc(S[C@H](C)C(=O)c2ccc(C)c(Cl)c2)cc1`, which cytotoxicity call is on record?
A: inactive

Q: `COC(=O)COc1nsnc1N1CCOCC1` was tested. Which cytotoxicity call did it give?
A: inactive

Q: `CCCC#Cc1ccc2c(c1)O[C@H](CN(C)S(=O)(=O)c1cccc(OC)c1)[C@H](C)CN([C@H](C)CO)S2(=O)=O` was tested. Which cytotoxicity call did it give?
A: inactive

Q: For `COC1OC2OC3(C)CCC4C(C)CCC(C1C)C24OO3` (stereo not drawn), which cytotoxicity call is on record?
A: inactive

Q: With `COC(=O)CNC(=O)/C=C/c1ccc(OC)cc1` as the compound, how does the cytotoxicity call read?
A: inactive

Q: For `C[C@@H]1CN([C@@H](C)CO)C(=O)c2cc(NC(=O)Nc3ccccc3)ccc2O[C@@H](C)CCCCO[C@@H]1CN(C)Cc1ccc2c(c1)OCO2`, which cytotoxicity call is on record?
A: active

Q: `C[C@H]1CN([C@@H](C)CO)C(=O)CCCn2cc(nn2)CO[C@H]1CN(C)S(C)(=O)=O` was tested. Which cytotoxicity call did it give?
A: inactive

Q: For `C[C@H]1CN([C@@H](C)CO)C(=O)c2cc(NS(=O)(=O)c3cn(C)cn3)ccc2O[C@H]1CN(C)CC1CC1`, which cytotoxicity call is on record?
A: inactive

Q: `CCS(=O)(=O)N1CCNCC1` was tested. Which cytotoxicity call did it give?
A: inactive

Q: For `CC(C)(C)Oc1ccc(O)cc1`, which cytotoxicity call is on record?
A: inactive

Q: For `C[C@H](CO)N1C[C@H](C)[C@H](CN(C)Cc2ccc(Cl)c(Cl)c2)Oc2ccc(NC(=O)Cc3cn(C)c4ccccc34)cc2CC1=O`, which cytotoxicity call is on record?
A: active

Q: Which cytotoxicity call does the source give for `CC(C)C#Cc1ccc2c(c1)O[C@H](CN(C)S(=O)(=O)c1cn(C)cn1)[C@@H](C)CN([C@@H](C)CO)S2(=O)=O` here?
A: inactive

Q: `C=CC[C@H](CC(=O)NCCO)C(=O)N[C@H](COC(=O)[C@@H](CC=C)CC(=O)OC(C)(C)C)c1ccccc1` was tested. Which cytotoxicity call did it give?
A: inactive

Q: Which cytotoxicity call does the source give for `C[C@H](CO)N1C[C@H](C)[C@@H](CN(C)S(=O)(=O)c2ccccc2)Oc2ccc(NC(=O)CCN3CCOCC3)cc2CC1=O` here?
A: inactive

Q: Which cytotoxicity call does the source give for `COCCOC(=O)N1C(=O)[C@@]2(c3cc(C#CC4=CCCCC4)ccc31)[C@H](c1ccccc1OCCO)N1[C@H](c3ccccc3)[C@H](c3ccccc3)OC(=O)[C@H]1[C@@H]2C(=O)N1CCCCCCC1` here?
A: inactive

Q: How did the cytotoxicity call turn out when `O=C(/C=C/c1cccc(-c2cn(-c3cccc(C(=O)N4CCC5(CC4)C(=O)NCN5c4ccccc4)c3)nn2)c1)NO` was run?
A: inactive

Q: `C[C@H](CO)N1C[C@H](C)[C@H](CN(C)CC2CC2)Oc2cc(C#Cc3cccc(F)c3)ccc2S1(=O)=O` was tested. Which cytotoxicity call did it give?
A: inactive

Q: With `C[C@@H]1CN([C@H](C)CO)C(=O)Cc2cc(NC(=O)Nc3cccc4ccccc34)ccc2O[C@@H]1CN(C)Cc1ccc2c(c1)OCO2` as the compound, how does the cytotoxicity call read?
A: active

Q: For `C[C@@H]1CN([C@H](C)CO)C(=O)c2cccc(NS(=O)(=O)c3cccs3)c2O[C@@H]1CN(C)CC1CC1`, which cytotoxicity call is on record?
A: inactive

Q: For `CCNC(=S)N1CCCC[C@@H]1CO`, which cytotoxicity call is on record?
A: inactive

Q: How did the cytotoxicity call turn out when `O=C(O)c1ccc(O)c(O)c1` was run?
A: inactive

Q: Which cytotoxicity call does the source give for `Cc1cc(=O)[nH][nH]1` here?
A: inactive

Q: Which cytotoxicity call does the source give for `Cc1cc(C(=O)Nc2cccc3c2O[C@H](CN(C)C(=O)NC(C)C)[C@@H](C)CN([C@@H](C)CO)C3=O)n(C)n1` here?
A: inactive

Q: How did the cytotoxicity call turn out when `O=C1O[C@H](c2ccccc2)[C@H](c2ccccc2)N2[C@H]1[C@@H](C(=O)N1CCCCCCC1)[C@]1(C(=O)Nc3ccc(C#CC4=CCCCC4)cc31)[C@H]2c1ccccc1OCCO` was run?
A: inactive

Q: Which cytotoxicity call does the source give for `COc1ccc(S(=O)(=O)N(C)C[C@H]2OCCCC[C@H](C)Oc3ccc(NC(=O)Nc4ccc5c(c4)OCO5)cc3C(=O)N([C@H](C)CO)C[C@H]2C)cc1` here?
A: inactive

Q: How did the cytotoxicity call turn out when `C[C@H]1CN([C@@H](C)CO)C(=O)c2cccc(NC(=O)Nc3ccc4c(c3)OCO4)c2O[C@@H]1CN(C)S(C)(=O)=O` was run?
A: inactive
